Laboratory results reported in PubChem BioAssay (Tox21).
Where “and” joins values, the source holds several entries; their conditions need not be identical. Identical values can stand only once. Unmarked numbers belong to inactive results. Inconclusive results are not listed. Entries that show only a call come without a potency. Calls of active or inactive are those of the source. Unless noted, calls follow the shape of the dose curve; as a rule, active = well fitted curve in the direction sought with a large enough effect in the repeat runs; inconclusive = weak or mixed curves; inactive = no such curve, though single readings can be large; an effect the other way counts as inactive or inconclusive.

Experiments:
[1] = biological target: Acetylcholinesterase (Homo sapiens) (UniProt P22303); test: Acetylcholinesterase (AChE) small molecule antagonists: fluorescence cell-based qHTS assay (AID 1347398; calls by dose curve; also: nearly all actives have a fitted effect of over 50% in size); details: Potency: AChE activity
Acetylcholinesterase (Homo sapiens), sequence (P22303 whole entry, looked up): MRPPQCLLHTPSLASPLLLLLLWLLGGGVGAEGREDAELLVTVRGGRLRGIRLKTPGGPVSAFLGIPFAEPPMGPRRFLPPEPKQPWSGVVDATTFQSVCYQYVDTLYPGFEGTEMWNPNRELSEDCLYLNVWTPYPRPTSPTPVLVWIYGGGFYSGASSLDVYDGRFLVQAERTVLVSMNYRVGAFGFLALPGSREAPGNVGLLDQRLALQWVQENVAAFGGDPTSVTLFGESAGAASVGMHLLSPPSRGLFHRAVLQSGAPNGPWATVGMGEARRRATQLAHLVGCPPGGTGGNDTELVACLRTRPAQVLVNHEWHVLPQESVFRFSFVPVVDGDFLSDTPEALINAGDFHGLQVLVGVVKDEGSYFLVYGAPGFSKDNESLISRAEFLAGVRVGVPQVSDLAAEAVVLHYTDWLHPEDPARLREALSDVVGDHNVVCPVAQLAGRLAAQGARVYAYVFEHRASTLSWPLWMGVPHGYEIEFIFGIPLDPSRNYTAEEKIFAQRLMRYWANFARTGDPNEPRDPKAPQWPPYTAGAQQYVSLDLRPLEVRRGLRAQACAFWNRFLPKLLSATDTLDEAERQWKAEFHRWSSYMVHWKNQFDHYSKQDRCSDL
How it was run: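 Cellular AChE inhibition: SH-SY5Y cells treated with test chemical for 30 min at 37 C, then acetylthiocholine hydrolysis followed over 40 min at room temperature via thiocholine-reactive Thiolite Green fluorescence (490/520 nm).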

[2] = biological target: Acetylcholinesterase (Homo sapiens) (UniProt P22303); test: Acetylcholinesterase (AChE) small molecule antagonists: enzyme-based qHTS assay with human liver microsomes (AID 1347399; calls by dose curve; also: nearly all actives have a fitted effect of over 60% in size); details: Potency: qHTS inhibition
How it was run: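 Recombinant human AChE (50 mU/mL in the enzyme mix) and human liver microsomes (0.25 mg/mL final) were preincubated with compound and NADPH (0.25 mg/mL final) for 30 min at 37 C. Acetylthiocholine/DTNB was then added; thiocholine was read colorimetrically after 10 min at room temperature.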

[3] = biological target: Cytochrome P450 2D6 (Homo sapiens) (UniProt P10635); test: Cytochrome P450 Family 2 Subfamily D Member 6 (CYP2D6) small molecule antagonists: luciferase reporter qHTS assay (AID 1671196); also: nearly all actives have a fitted effect of over 50% in size
Cytochrome P450 2D6 (Homo sapiens), sequence (P10635 whole entry, looked up): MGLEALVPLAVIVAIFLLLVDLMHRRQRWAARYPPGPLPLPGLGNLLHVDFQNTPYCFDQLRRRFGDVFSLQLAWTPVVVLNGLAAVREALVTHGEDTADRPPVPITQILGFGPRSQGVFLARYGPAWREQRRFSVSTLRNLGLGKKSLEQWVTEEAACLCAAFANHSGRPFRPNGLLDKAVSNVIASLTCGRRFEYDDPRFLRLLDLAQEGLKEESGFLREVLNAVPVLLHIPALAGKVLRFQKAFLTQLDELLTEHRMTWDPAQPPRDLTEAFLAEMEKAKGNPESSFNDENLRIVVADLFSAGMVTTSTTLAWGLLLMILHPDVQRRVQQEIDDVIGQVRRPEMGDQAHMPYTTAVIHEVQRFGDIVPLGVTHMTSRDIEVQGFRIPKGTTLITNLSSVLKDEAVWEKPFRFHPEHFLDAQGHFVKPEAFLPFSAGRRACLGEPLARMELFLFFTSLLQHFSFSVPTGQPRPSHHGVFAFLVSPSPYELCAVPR
How it was run: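 Test chemicals meet CYP2D6 plus proluciferin substrate (10 min, RT); NADPH regenerating solution then drives turnover for 1 h. Detection reagent halts the reaction; luminescence measured after 20 min.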

[4] = biological target: Cytochrome P450 2C19 (Homo sapiens) (UniProt P33261); test: Cytochrome P450 Family 2 Subfamily C Member 19 (CYP2C19) small molecule antagonists: luciferase reporter qHTS assay (AID 1671197); also: nearly all actives have a fitted effect of over 65% in size
Cytochrome P450 2C19 (Homo sapiens), sequence (P33261 whole entry, looked up): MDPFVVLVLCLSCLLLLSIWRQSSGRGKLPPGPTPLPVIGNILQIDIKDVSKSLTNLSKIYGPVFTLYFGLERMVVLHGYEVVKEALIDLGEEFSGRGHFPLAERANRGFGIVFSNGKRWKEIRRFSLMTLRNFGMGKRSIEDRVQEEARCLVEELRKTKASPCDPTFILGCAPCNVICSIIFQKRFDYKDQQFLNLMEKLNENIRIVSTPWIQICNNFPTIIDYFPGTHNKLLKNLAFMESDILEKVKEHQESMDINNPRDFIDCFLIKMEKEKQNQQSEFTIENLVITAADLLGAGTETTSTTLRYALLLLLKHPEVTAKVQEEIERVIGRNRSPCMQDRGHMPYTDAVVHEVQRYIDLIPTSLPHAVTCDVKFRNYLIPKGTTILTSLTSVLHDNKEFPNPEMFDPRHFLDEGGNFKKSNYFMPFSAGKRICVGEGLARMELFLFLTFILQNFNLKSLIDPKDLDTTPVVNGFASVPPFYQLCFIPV
How it was run: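 P450-Glo CYP2C19 screening system; proluciferin substrate; DMSO compound stocks; 10 min RT preincubation; NADPH regeneration, 1 h at 37C; luciferin detection reagent, 20 min RT; luminescence as RLU.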

[5] = biological target: Cytochrome P450 2C9 (Homo sapiens) (UniProt P11712); test: Cytochrome P450 Family 2 Subfamily C Member 9 (CYP2C9) small molecule antagonists: luciferase reporter qHTS assay (AID 1671198); also: nearly all actives have a fitted effect of over 50% in size
Cytochrome P450 2C9 (Homo sapiens), sequence (P11712 whole entry, looked up): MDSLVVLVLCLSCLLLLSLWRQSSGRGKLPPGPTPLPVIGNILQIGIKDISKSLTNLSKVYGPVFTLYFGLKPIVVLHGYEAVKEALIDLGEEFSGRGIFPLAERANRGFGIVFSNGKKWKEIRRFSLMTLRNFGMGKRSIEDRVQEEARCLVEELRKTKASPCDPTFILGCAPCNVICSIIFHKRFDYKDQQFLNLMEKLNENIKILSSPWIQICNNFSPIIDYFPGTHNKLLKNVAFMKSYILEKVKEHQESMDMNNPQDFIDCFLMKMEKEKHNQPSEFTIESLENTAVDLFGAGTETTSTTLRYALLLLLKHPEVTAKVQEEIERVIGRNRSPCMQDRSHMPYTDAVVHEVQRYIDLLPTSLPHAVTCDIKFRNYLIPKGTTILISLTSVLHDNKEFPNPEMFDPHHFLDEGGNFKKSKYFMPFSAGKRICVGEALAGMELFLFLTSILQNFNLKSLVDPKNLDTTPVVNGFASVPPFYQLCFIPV
How it was run: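 CYP2C9 activity was measured with a P450-Glo proluciferin substrate. Enzyme–substrate mix was held with compound for 10 min at room temperature, then NADPH regeneration solution was added for 1 h at 37C. Luciferin product was read as luminescence.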

[6] = biological target: Voltage-gated inwardly rectifying potassium channel KCNH2 (Homo sapiens) (UniProt Q12809); test: Human Ether-a-go-go-Related Gene (hERG) channel small molecule antagonists: fluorescence cell-based qHTS assay (AID 1671200); also: nearly all actives have a fitted effect of over 50% in size
Voltage-gated inwardly rectifying potassium channel KCNH2 (Homo sapiens), sequence (Q12809 whole entry, looked up): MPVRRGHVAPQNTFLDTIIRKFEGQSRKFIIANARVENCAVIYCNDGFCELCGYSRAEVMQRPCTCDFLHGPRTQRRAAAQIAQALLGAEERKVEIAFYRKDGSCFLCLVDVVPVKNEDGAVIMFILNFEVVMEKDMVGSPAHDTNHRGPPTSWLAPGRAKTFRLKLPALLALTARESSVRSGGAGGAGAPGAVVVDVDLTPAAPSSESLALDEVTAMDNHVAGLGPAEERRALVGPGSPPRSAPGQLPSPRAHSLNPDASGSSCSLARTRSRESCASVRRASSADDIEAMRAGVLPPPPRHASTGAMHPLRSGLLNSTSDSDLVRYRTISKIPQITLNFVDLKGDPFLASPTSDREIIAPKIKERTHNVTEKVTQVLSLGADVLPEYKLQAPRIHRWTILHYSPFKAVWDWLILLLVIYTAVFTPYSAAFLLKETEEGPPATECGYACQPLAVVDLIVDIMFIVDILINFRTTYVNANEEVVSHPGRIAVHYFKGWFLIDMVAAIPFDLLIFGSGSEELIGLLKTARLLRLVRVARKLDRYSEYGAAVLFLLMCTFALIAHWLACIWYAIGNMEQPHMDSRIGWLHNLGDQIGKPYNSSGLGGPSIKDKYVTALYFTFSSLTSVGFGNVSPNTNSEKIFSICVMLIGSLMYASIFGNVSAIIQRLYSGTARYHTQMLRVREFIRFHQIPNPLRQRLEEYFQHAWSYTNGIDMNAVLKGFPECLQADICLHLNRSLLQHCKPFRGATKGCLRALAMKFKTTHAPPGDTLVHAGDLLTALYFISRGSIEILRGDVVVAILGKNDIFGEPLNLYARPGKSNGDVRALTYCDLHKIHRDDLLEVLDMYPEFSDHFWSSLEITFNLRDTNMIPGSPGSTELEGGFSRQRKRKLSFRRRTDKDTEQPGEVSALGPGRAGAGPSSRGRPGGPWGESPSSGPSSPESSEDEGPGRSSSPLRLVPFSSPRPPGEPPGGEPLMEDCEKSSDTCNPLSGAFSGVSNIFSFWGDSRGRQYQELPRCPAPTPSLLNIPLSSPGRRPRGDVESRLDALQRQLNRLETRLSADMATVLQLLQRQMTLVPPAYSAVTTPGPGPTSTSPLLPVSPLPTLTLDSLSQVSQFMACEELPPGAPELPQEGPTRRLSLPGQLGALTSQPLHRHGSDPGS
How it was run: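 Thallium served as the potassium surrogate; its influx into dye-loaded U2OS cells carrying the channel was measured by fluorescence over 2 min.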

[7] = biological target: Cytochrome P450 3A4 (Homo sapiens) (UniProt P08684); test: Cytochrome P450 Family 3 Subfamily A Member 4 (CYP3A4) small molecule antagonists: luciferase reporter qHTS assay (AID 1671201); also: nearly all actives have a fitted effect of over 50% in size
Cytochrome P450 3A4 (Homo sapiens), sequence (P08684 whole entry, looked up): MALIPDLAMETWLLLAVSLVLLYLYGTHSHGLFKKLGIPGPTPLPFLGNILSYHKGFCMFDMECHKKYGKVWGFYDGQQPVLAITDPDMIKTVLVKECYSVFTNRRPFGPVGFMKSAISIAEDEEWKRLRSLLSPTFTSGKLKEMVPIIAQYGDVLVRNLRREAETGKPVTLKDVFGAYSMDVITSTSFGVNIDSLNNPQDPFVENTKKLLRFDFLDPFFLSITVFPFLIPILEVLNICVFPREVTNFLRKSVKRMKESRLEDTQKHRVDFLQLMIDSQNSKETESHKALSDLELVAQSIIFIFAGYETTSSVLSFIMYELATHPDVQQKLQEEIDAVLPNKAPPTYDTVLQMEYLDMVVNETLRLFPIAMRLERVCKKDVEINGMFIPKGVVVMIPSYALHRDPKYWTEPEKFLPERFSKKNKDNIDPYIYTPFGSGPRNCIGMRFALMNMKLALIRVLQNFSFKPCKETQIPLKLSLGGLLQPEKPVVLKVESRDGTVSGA
How it was run: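 Relative luminescence units after 20 min with luciferin detection reagent served as read-out. Beforehand, CYP3A4 turned over a proluciferin substrate for 1 h at room temperature with NADPH regeneration, following 10 min compound preincubation.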

[8] = biological target: Cytochrome P450 1A2 (Homo sapiens) (UniProt P05177); test: Cytochrome P450 Family 1 Subfamily A Member 2 (CYP1A2) small molecule antagonists: luciferase reporter qHTS assay (AID 1671199); also: nearly all actives have a fitted effect of over 50% in size
Cytochrome P450 1A2 (Homo sapiens), sequence (P05177 whole entry, looked up): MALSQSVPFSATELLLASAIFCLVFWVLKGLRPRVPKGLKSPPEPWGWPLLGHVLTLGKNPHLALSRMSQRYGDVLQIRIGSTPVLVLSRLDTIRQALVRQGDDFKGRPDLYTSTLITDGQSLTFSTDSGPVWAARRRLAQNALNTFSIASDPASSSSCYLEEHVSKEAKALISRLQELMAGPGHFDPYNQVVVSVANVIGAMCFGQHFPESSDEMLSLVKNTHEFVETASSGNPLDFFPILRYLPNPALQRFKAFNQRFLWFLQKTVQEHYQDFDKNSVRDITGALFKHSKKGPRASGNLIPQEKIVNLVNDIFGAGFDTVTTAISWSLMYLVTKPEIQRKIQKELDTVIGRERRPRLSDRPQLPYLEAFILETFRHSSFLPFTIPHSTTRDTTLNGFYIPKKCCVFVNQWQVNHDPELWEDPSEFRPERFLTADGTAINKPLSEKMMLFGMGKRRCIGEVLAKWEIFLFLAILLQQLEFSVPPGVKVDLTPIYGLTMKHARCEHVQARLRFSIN
How it was run: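 Steps: enzyme-substrate mix dispensed; test compounds and furafylline control pinned in; 10 min room temperature; NADPH regeneration solution added, 1 h; reaction stopped with luciferin detection reagent; luminescence read after 20 min.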
Potency is read from the fitted curve at half-maximal effect.

Row | SMILES | Potency [1] | Potency [2] | Potency [3] | Potency [4] | Potency [5] | Potency [6] | Potency [7] | Potency [8]
1 | CC1(C)[C@H](C(=O)O[C@H](C#N)c2cccc(Oc3ccccc3)c2)[C@@H]1/C=C(\Cl)C(F)(F)F | inactive | inactive | inactive | 5.86 µM (active) and 7.1 µM (active) | 8.28 µM (active) and 7.96 µM (active) | inactive | inactive | –
2 | CC(C)OC(=S)S | inactive | inactive | inactive | inactive | 31.7 µM (active) | inactive | inactive | –
3 | C[C@@H]1O[C@@H](O[C@H]2C[C@@H](O)[C@]3(CO)[C@H]4[C@H](O)C[C@]5(C)[C@@H](C6=CC(=O)OC6)CC[C@]5(O)[C@@H]4CC[C@]3(O)C2)[C@H](O)[C@H](O)[C@H]1O | inactive | inactive | inactive | inactive | inactive | inactive | inactive | –
4 | CCOP(=S)(OCC)OC(Cl)C(Cl)(Cl)Cl (stereo not drawn) | 31.7 µM (active) | 28.3 µM (active) | inactive | 39.9 µM (active) | 3.99 µM (active) | – | 3.99 µM (active) | 35.6 µM (active)
5 | COc1ccc(N)cc1N | inactive | inactive | 10.3 µM (active) and 17.1 µM (active) | 732 nM (active) and 3.83 µM (active) | 41.2 µM (active) and 24.2 µM (active) | inactive | 11.6 µM (active) | 6.53 µM (active) and 38.3 µM (active)
6 | ClC(Cl)=C(Cl)Cl | inactive | inactive | inactive | inactive | inactive | inactive | inactive | –
7 | C=CCOC(N)=O | inactive | inactive | inactive | inactive | inactive | inactive | inactive | –
8 | COCC(=O)N(c1c(C)cccc1C)[C@H](C)C(=O)OC | inactive | inactive | inactive | 79.6 µM (active) | inactive | inactive | inactive | –
9 | ClC1=C(Cl)C2(Cl)C3C(Cl)C(Cl)CC3C1(Cl)C2(Cl)Cl (stereo not drawn) | inactive | inactive | inactive | 3.16 µM (active) and 3.56 µM (active) | 31.6 µM (active) and 20 µM (active) | 24.5 µM (active) | 708 nM (active) and 2 µM (active) | inactive
10 | Cl/C=C\CCl | inactive | inactive | inactive | inactive | inactive | inactive | inactive | 35.6 µM (active)
11 | C=CC(=O)OCC(COC(=O)C=C)(COC(=O)C=C)COC(=O)C=C | inactive | inactive | 28.3 µM (active) | 17.8 µM (active) | 14.2 µM (active) | inactive | 1.26 µM (active) | inactive
12 | CCCCCCCCCC[N+](C)(C)CCCCCCCCCC | 56.4 µM (active) | inactive | 1 µM (active) | 35.6 µM (active) | 39.9 µM (active) | – | 56.4 µM (active) | 39.9 µM (active)
